Our source for the viability decrease (inhibition) values is PubChem BioAssay.

The source made the active and inactive calls.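 How the source made its calls: active means compounds that lower survival of DLD-1 colon cancer cells in the luminescence readout, no cutoff given; inactive means the rest.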

The assay can be described thus: NPC library primary testing for decreased DLD-1 cell viability via CellTiter-Glo (AID 1117346). Particulars: DLD-1 viability, CellTiter-Glo luminescence; at 20 µM (top of the series).
`CCCn1cnc2c1c(=O)n(CCCCC(C)=O)c(=O)n2C`: the viability decrease (inhibition) was 19.6% (inactive).

`Cc1c(C)n(CCN(C)C)c2ccc(C(=O)OCCN(C)C)cc12`: the viability decrease (inhibition) was 0.9% (inactive).

For `O=C(O)C1(C(=O)O)CCC1.[NH2-].[NH2-].[Pt+2]`, the viability decrease (inhibition) is 5.7% (inactive).

With `N[C@@H](Cc1ccc(O)cc1)C(=O)O`, the viability decrease (inhibition) is -0.1% (inactive).

As for `CCCC(=O)O[C@]1(C(=O)CO)CC[C@H]2[C@@H]3CCC4=CC(=O)CC[C@]4(C)[C@H]3[C@@H](O)C[C@@]21C`, the viability decrease (inhibition) was 1% (inactive).

Regarding `O=C(O)C(S)C(S)C(=O)O` (centres undefined), the viability decrease (inhibition) was -4.5% (inactive).

Consider `CC(C)=CCC[C@@](C)(O)[C@H]1CC=C(C)CC1`, for which the viability decrease (inhibition) is -9.9% (inactive).

Turning to `C[C@]12CC[C@@H]3c4ccc(O)cc4CC[C@H]3[C@@H]1CC[C@@H]2OC(=O)CCC1CCCC1`, the viability decrease (inhibition) is -23.3% (inactive).

In the case of `CC(=O)N(c1onc(C)c1C)S(=O)(=O)c1ccc(N)cc1`, the viability decrease (inhibition) was 5.3% (inactive).

Consider `C#C[C@]1(OC(C)=O)CC[C@H]2[C@@H]3CCC4=C/C(=N/O)CC[C@@H]4[C@H]3CC[C@@]21CC`, for which the viability decrease (inhibition) is 101% (active).

For the molecule `C[C@]12CCC(=O)C=C1CC[C@H]1[C@@H]3CC[C@](O)(C(=O)CO)[C@@]3(C)C[C@H](O)[C@@]12F`, the viability decrease (inhibition) is -2% (inactive).

Take `c1ccc2ccccc2c1`: the viability decrease (inhibition) is 4.2% (inactive).

Turning to `Cc1c(-c2ccc(O)cc2)n(Cc2ccc(OCCN3CCCCCC3)cc2)c2ccc(O)cc12`, the viability decrease (inhibition) was 101% (active).

As for `CC(=C(CCOC(=O)C(C)C)SSC(CCOC(=O)C(C)C)=C(C)N(C=O)Cc1cnc(C)nc1N)N(C=O)Cc1cnc(C)nc1N`, the viability decrease (inhibition) is -3.9% (inactive).

As for `Cc1cc(-c2ccc(N=Nc3c(S(=O)(=O)O)cc4cc(S(=O)(=O)O)cc(N)c4c3O)c(C)c2)ccc1N=Nc1c(S(=O)(=O)O)cc2cc(S(=O)(=O)O)cc(N)c2c1O`, the viability decrease (inhibition) is 23.9% (inactive).

As for `O=[N+]([O-])c1cccc(S(=O)(=O)NCCNS(=O)(=O)c2cccc([N+](=O)[O-])c2)c1`, the viability decrease (inhibition) is 14.5% (inactive).

In the case of `CC(C)Cn1cnc2c1c(=O)n(C)c(=O)n2C`, the viability decrease (inhibition) was 11.3% (inactive).

With `CCCCC(=O)O[C@]1(C(=O)CO)CC[C@H]2[C@@H]3CCC4=CC(=O)CC[C@]4(C)[C@H]3[C@@H](O)C[C@@]21C`, the viability decrease (inhibition) was -15.9% (inactive).

Consider `C[C@@H]1CCC[C@H](C)N1`, for which the viability decrease (inhibition) was 2.2% (inactive).

For the molecule `CN(C)CCCO[C@@H]1[C@H]2OC(C)(C)O[C@H]2O[C@@H]1C(O)CO` (some centres undefined), the viability decrease (inhibition) was 66.4% (active).

Take `CCN(CC)C(=O)c1cccnc1`: the viability decrease (inhibition) is 6.2% (inactive).

In the case of `O=C(O)c1cc(N=Nc2ccc(O)c(C(=O)O)c2)ccc1O`, the viability decrease (inhibition) was 18.3% (inactive).

Regarding `CC(=O)Oc1ccc2c(c1)CC[C@@H]1[C@@H]2CC[C@]2(C)[C@@H](O)CC[C@@H]12`, the viability decrease (inhibition) was 35.2% (inactive).

For the molecule `CCOc1ccccc1C(N)=O`, the viability decrease (inhibition) was -1.45% (inactive).

Take `CCCCCCCCCCCCCCCCCC[N+](C)(C)CCC[Si](OC)(OC)OC`: the viability decrease (inhibition) was 1.7% (inactive).

On to `N[C@H]1C(O)O[C@H](CO)[C@@H](O)[C@@H]1O` (some centres undefined), for which the viability decrease (inhibition) was -2.3% (inactive).

For `Cc1ccc2nc(N)[nH]c(=O)c2c1Sc1ccncc1`, the viability decrease (inhibition) is 42.1% (inactive).

Take `CN1C[C@@H]2C[C@H]1CN2c1cc2c(cc1F)c(=O)c(C(=O)O)cn2C1CC1`: the viability decrease (inhibition) is -40.5% (inactive).

`CO[C@H]1O[C@@H]2O[C@@]3(C)CC[C@H]4[C@H](C)CC[C@@H]([C@@H]1C)[C@@]24OO3`: the viability decrease (inhibition) was 7.2% (inactive).
